The structures appear in SMILES notation. Structures can show the parent of a compound that is named as a salt.

One experiment concerns ES2. The experiment can be described thus: cell viability relative to DMSO control (MTS) (fraction of DMSO control); higher = more viable cells / less growth inhibition. The following applies: 10 µM; 48 h. In a few lines:
(§1)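 After 24 h of growth in 96-well plates at 5000 cells per well, TOV-21G and ES2 clear cell carcinoma cells were treated for 48 h with a 367-compound […] library at 10 µM final concentration. Cell viability was measured by MTS assay and expressed relative to vehicle control wells as a fraction.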

The next experiment concerns TOV-21G. The description is as above. To be noted: 10 µM; 48 h. In short, it runs like this: as §1

Turning to `C/C=C/C/C=C/CCC(=O)[C@H]1O[C@H]1C(N)=O` [Cerulenin], the cell viability was found to be 1.4 with ES2 and 1.03 in the experiment on TOV-21G.
In the same order, the values of `COc1ccc(COc2ccc(Cc3cnc(N)nc3N)cc2OC)cc1` [cFMS Receptor Tyrosine Kinase Inhibitor] are 0.942 and 1.01.
The matching figures for `C[C@@H]1C[C@H]2[C@@H]3CCC4=CC(=O)C=C[C@]4(C)[C@@]3(F)[C@@H](O)C[C@]2(C)[C@@]1(O)C(=O)CO` [Dexamethasone]: 1.01 and 1.29.
The matching figures for `C[C@@H]1C[C@H]2O[C@@H]2/C=C\C=C\C(=O)Cc2c(Cl)c(O)cc(O)c2C(=O)O1` [radicicol]: 0.409 and 0.342.
With `CCN(CC)CCNC(=O)c1c(C)[nH]c(/C=C2\C(=O)Nc3ccc(Cl)cc32)c1C`, the cell viability was determined as 0.254 with ES2 and 0.222 in the experiment with TOV-21G.
In the case of `COC(=O)CNC(=O)C(=O)OC` [Dimethyloxalylglycine], the cell viability worked out at 1.23 with ES2 and 0.917 in the experiment with TOV-21G.
In the same order, the values of `Cc1ccc(NC(=O)c2ccc(CN3CCN(C)CC3)cc2)cc1Nc1nccc(-c2cccnc2)n1` [imatinib mesylate] are 0.956 and 1.09.
`CC(C)C[C@H](NC(=O)[C@@H](O)[C@H](N)Cc1ccccc1)C(=O)O` [Bestatin]: the cell viability was found to be 0.885 with ES2 and 1.13 in the experiment on TOV-21G.
In the same order, the values of `O=Nc1c(-c2c(O)[nH]c3ccccc23)[nH]c2ccccc12` [indirubin-3'-monoxime] are 0.696 and 0.491.
For the compound `CC(C)C(C(=O)O)N1C(=O)C(=Cc2ccc(Br)cc2)SC1=S` (configuration not stated), the figures for the cell viability in the experiment with ES2 and in the experiment with TOV-21G were 1.11 and 1.16, respectively.
In the same order, the values of `CCOc1nc(NC(=O)Cc2cc(OC)ccc2OC)cc(N)c1C#N` [JNK inhibitor VIII] are 1.09 and 1.12.
With `CCn1cc(C(=O)O)c(=O)c2ccc(C)nc21` [Nalidixic acid], the cell viability with ES2 came out at 0.981; in the experiment on TOV-21G it was 1.12.
In the case of `CC(=N)NCc1cccc(CN)c1`, the cell viability in the experiment with ES2 stood at 1.15; with TOV-21G, 0.992.
In the same order, the values of `CCCCCCCCCCC1=C(C)C(=O)C(OC)=C(OC)C1=O` [Decylubiquinone] are 1.02 and 0.981.
For the compound `C#Cc1cccc(Nc2ncnc3cc(OCCOC)c(OCCOC)cc23)c1` [erlotinib], the cell viability in the experiment on ES2 came out at 0.7; in the experiment on TOV-21G, 0.487.
Turning to `CNC(=O)[C@H](Cc1c[nH]c2ccccc12)NC(=O)[C@@H](CC(=O)NO)CC(C)C`, the cell viability in the experiment on ES2 stood at 1.02; with TOV-21G, 0.959.
The matching figures for `O=C1C(SCCO)=C(SCCO)C(=O)c2ccccc21`: 0.962 and 0.861.
On to `Cc1ncc2ccccc2c1C#N` [4-cyano-3-methylisoquinoline], for which the values for the cell viability with ES2 and with TOV-21G were 1.01 and 1, respectively.
The matching figures for `O=Cc1ccc(N2CCOCC2)cc1O`: 1.07 and 0.993.
In the same order, the values of `CC(/C=C/C(=O)NO)=C\[C@@H](C)C(=O)c1ccc(N(C)C)cc1` [Trichostatin A] are 0.343 and 0.355.
In the same order, the values of `CS(=O)(=O)c1ccc(C(=O)Nc2ccc(Cl)c(-c3ccccn3)c2)c(Cl)c1` [Vismodegib] are 0.967 and 0.897.
As for `c1ccc2c(-c3cnn4cc(-c5ccc(N6CCNCC6)cc5)cnc34)ccnc2c1`, the values for the cell viability in the experiment with ES2 and with TOV-21G were 0.267 and 0.344, respectively.
Turning to `CC(Cc1ccc(O)c(O)c1)C(C)Cc1ccc(O)c(O)c1` (configuration not stated) [Nordihydroguaiaretic acid (NDGA)], the cell viability stood at 1 in the experiment on ES2 and 0.865 in the experiment on TOV-21G.
The matching figures for `CCCCC(=O)Oc1ccccc1C(=O)O` [Valeryl salicylate]: 0.917 and 1.01.
Regarding `CC(C)C[C@@H](N)[C@H](O)C(=O)N[C@H](C(=O)N[C@H](C(=O)N[C@@H](CC(=O)O)C(=O)O)C(C)C)C(C)C` [Amastatin], the cell viability is 0.963 with ES2 and 1.02 with TOV-21G.
For the compound `CC(C)(C)NC(=O)[C@H]1CC[C@H]2[C@@H]3CC[C@H]4NC(=O)C=C[C@]4(C)[C@H]3CC[C@]12C` [Finasteride], the cell viability with ES2 came out at 1.3; with TOV-21G, 0.952.
Regarding `CCC(=C/[C@H](C)C/C=C/C(C)=C/[C@@H](C)C(=O)[C@@H](C)[C@H](O)[C@@H](C)C/C(C)=C/C(=O)O)/C=C/[C@@H]1OC(=O)C=C[C@@H]1C` [Leptomycin B*], the cell viability was found to be 0.406 with ES2 and 0.39 with TOV-21G.
With `COc1cc2c(NC3CCN(C(C)C)CC3)nc(C3CCCCC3)nc2cc1OCCCN1CCCC1`, the cell viability with ES2 was 0.337; with TOV-21G it was 0.486.
For the compound `CC(C)C(=O)Nc1ccc([N+](=O)[O-])c(C(F)(F)F)c1` [Flutamide], the cell viability in the experiment on ES2 was determined as 0.917; in the experiment on TOV-21G it was 1.09.
Take `CC#C[C@]1(O)CC[C@H]2[C@@H]3CCC4=CC(=O)CCC4=C3[C@@H](c3ccc(N(C)C)cc3)C[C@@]21C` [Mifepristone]: the cell viability in the experiment with ES2 came to 1.04; with TOV-21G, 0.846.
`Cc1cnc(-c2cnc(NCCNc3ccc(C#N)cn3)nc2-c2ccc(Cl)cc2Cl)[nH]1`: the figures for the cell viability in the experiment with ES2 and with TOV-21G were 1.05 and 0.888, respectively.

The values above are taken from the supplement of paper PMC12669797.
